# Shown are actives, neighbours in structure and some others; about 10% of the full set was active somewhere.
# KB-3-1 cytotox = qHTS assay for MDR1-selective chemotherapeutics: Primary screen using the parental adenocarcinoma cell KB-3-1. Potency, µM (series often up to 46.1 µM), hits mostly cytotoxic. AID 1347075, 2019. KB-3-1 viability, CellTiter-Glo ATP luminescence, 72 h. actives 1.4% (n = 400,000); further: on the % scale 0 is the no-effect control and ±100 the full control effect; nearly all actives have a fitted effect of over 60% in size
#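 Parental KB-3-1 viability, qHTS format: 72 h compound exposure, 37 °C; CellTiter-Glo; media-only wells and DMSO plates as controls; concentration-effect fits on corrected data.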
# RORgamma inh = qHTS for inhibitors of ROR gamma transcriptional activity; Potency, µM (doses to about 53.6 µM), inactives show at the top dose activity change, negative = inhibition, actives largely listed as inhibitors; Nuclear receptor ROR-gamma (Mus musculus), P51450; Drosophila S2 Gal4-RORgamma UAS-luciferase reporter, 20 h; actives 5.4% (n = 310,000); further: on the % scale 0 is the no-effect control and ±100 the full control effect; nearly all actives have a fitted effect of over 60% in size
# Target sequence (P51450 whole entry, looked up, the tested form may be a part): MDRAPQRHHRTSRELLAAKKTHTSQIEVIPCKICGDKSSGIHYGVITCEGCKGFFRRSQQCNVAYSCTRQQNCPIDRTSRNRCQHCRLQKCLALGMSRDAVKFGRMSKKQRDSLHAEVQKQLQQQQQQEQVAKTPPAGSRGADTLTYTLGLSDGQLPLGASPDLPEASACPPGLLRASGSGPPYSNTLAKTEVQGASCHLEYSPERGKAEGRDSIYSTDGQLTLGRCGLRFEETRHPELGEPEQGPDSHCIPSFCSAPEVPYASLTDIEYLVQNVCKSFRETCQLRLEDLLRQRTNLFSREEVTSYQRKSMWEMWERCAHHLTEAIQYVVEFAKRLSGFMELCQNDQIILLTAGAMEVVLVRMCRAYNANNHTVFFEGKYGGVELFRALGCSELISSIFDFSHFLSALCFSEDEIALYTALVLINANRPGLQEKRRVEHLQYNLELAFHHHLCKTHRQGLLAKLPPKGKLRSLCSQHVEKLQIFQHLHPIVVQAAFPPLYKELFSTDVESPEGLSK
#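 Drosophila Schneider cells stably carrying a metallothionein-driven Gal4 DBD–ROR gamma fusion and a UAS-Photinus luciferase reporter were exposed to compound for 1 hr, then induced with copper sulfate (700 uM final) for 20 hr at ambient temperature before luminescence reading.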
# MCF10A rerep = A quantitative high throughput screen for small molecules that induce DNA re-replication in MCF 10a normal breast cells; MCF 10A DNA re-replication, Hoechst nuclear intensity, 48 h; Potency, µM (top dose mostly 46.1 µM), for the others: at the highest dose activity, positive = re-replication, usual class: activators; actives 2.9% (n = 350,000); AID 624296, 2012; further: % of control where 0% means no effect; nearly all actives have a fitted effect of over 50% in size
# Gal4-VP16 FLuc = VP16 counterscreen qHTS for inhibitors of ROR gamma transcriptional activity; Drosophila S2 Gal4-VP16 UAS-luciferase, luminescence, 20 h; Potency, µM (doses to about 53.6 µM), for inactives: at the highest dose activity, negative = inhibition, actives largely listed as inhibitors; actives 3.5% (n = 310,000);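 further: Gal4-VP16 expression switched on by copper sulfate through the metallothionein promoter; on the % scale 0 is the no-effect control and ±100 the full control effect; nearly all actives have a fitted effect of over 50% in size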
# SW480 rerep = A quantitative high throughput screen for small molecules that induce DNA re-replication in SW480 colon adenocarcinoma cells; SW480 DNA re-replication, Hoechst DNA content imaging, 48 h; Potency, µM (top dose mostly 46.1 µM), for the others: top-dose re-replication activation, most hits filed as activators; actives 1.8% (n = 340,000); AID 624297, 2012; further: % of control where 0% means no effect; nearly all actives have a fitted effect of over 55% in size
#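 Image-based read-out: total Hoechst fluorescence of nuclei (405 nm excitation, 500-530 nm emission), with hits raising the fraction of high-intensity nuclei. SW480 colon cells incubated 48 hr with compounds at 37 C.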
# KB-V1 cytotox = qHTS assay for MDR1-selective chemotherapeutics: Primary screen using the drug-selected MDR subline cells KB-V1 | KB-V1 MDR cells viability, CellTiter-Glo, 72 h | Potency, µM (titrated, usually from 46.1 µM), actives largely listed as cytotoxic | actives 3.4% (n = 400,000); further: on the % scale 0 is the no-effect control and ±100 the full control effect; nearly all actives have a fitted effect of over 60% in size
#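 Cytotoxicity via CellTiter-Glo luminescence after 72 h compound exposure at 37 degrees C. Cells: drug-selected KB-V1 line, DMEM phenol-red free plus 10% FBS. Compounds tested at multiple concentrations; normalized data fitted to concentration-effect curves.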
# Numbers without * were called inactive; i = inactive; ? = inconclusive; . = not tested or not shown; [ ] = another dose, or the depositor's remark. The call rests on the fitted dose curve; in most records, active means well fitted curve in the direction sought with a large enough effect; inconclusive means small, poorly fitted or top-dose-only effect, or another doubt; inactive means no such curve, though single readings can be large; an effect the other way counts as inactive or inconclusive. Potency means the concentration at half of the fitted maximal effect.
SMILES,KB-3-1 cytotox,RORgamma inh,MCF10A rerep,Gal4-VP16 FLuc,SW480 rerep,KB-V1 cytotox
COc1ccc2cc(C(=O)/C=C/c3cc(OC)c(O)c(OC)c3)ccc2c1,?,?,9.2µM*,?,?,i
CC(=O)Nc1ccc(Nc2ncnc3c2cnn3-c2cccc(C)c2)cc1,i,-29%,8%,-9%,-9%,16µM*
COc1cc(S(=O)(=O)O)c(C)cc1N=Nc1c(O)ccc2cc(S(=O)(=O)O)ccc12,i,.,.,.,.,i
CCOC(=O)C1CCCN(C(=O)c2cc(-c3ccc(C)cc3)nc3ccccc23)C1 (centres undefined),i,-32%,?,?,-1%,12µM*
CN1CCN(c2ccc([N+](=O)[O-])c(-n3nc(-c4ccccc4)c4ccccc4c3=O)c2)CC1,?,16%,-1%,-1%,9%,13µM*
COc1cc(/C=C/C(=O)c2ccc(NS(=O)(=O)c3ccc(C)cc3)cc2)cc(OC)c1O,?,?,18µM*,?,?,i
COCCSc1nc2c([nH]c3ccccc32)c(=O)n1-c1ccc(OC)c(OC)c1,i,.,.,.,.,i
COc1ccc2sc(-c3ccc(SC)cc3)c(/C=C/c3ccc(OC)c(OC)c3)c2c1,i,.,9.2µM*,.,17%,i
CC(=O)NC(CC(C)C)C(=O)NC(Cc1ccccc1)C(=O)CCl (centres undefined),i,.,8.2µM*,.,17%,i
O=C(NCCc1ccccc1)C(=O)NCCC1CCCCN1S(=O)(=O)c1ccccc1 (centres undefined),i,.,7%,.,1%,i
Cc1cc(F)ccc1NC(=O)CCS(=O)(=O)c1cc2c(cc1C)NC(=O)CO2,i,.,.,.,.,i
C[N+]1(CC(=O)c2ccc(I)cc2)CCCc2ccccc21 (centres undefined),?,.,.,.,.,i
CCCCC(=O)NC(c1ccccc1OC)c1ccc2cccnc2c1O (centres undefined),6.5µM*,5.6µM*,26%,4.5µM*,0.73µM*,?
O=Cc1ccc(OCCCOc2cccc3cccnc23)cc1,i,21%,9%,0%,-7%,i
Cc1nn(-c2ccccc2)c2nc(C3CC3)cc(C(=O)Nc3ccc(F)cc3)c12,i,.,.,.,.,i
COc1ccccc1/C=N/Nc1cc(C)nc(N2CCOCC2)n1,i,8%,14%,-4%,?,i
CCn1c2ccc(C)cc2c2nnc(NN)nc21,i,1.6µM*,?,-7%,?,?
S=C(Nc1ccc(Oc2ccccc2)cc1)NC1CCCC1,i,5µM*,?,5µM*,0%,?
Cc1c(NC(=S)N/N=C/c2cccc(O)c2)c(=O)n(-c2ccccc2)n1C,i,-27%,-6%,0%,5%,i
Cc1ccccc1/C=c1\s/c(=C\C(=O)C(C)(C)C)[nH]c1=O,?,?,16µM*,0.89µM*,?,?
COc1ccc2[nH]c(=O)c(CN(Cc3cccs3)C(=S)Nc3cccc(C)c3)cc2c1,i,-5%,?,-10%,.,?
O=C1CCC=C1[C@@H](O)CCc1ccccc1,.,-16%[10 µM],.,-1%[10 µM],.,.
Cc1nnc(SCC(=O)N/N=C/c2cn(-c3ccccc3)nc2-c2ccccc2)n1-c1ccccc1,i,?,?,-3%,17%,?
COc1ccc(N2C(=O)CC(Sc3n[nH]c(-c4ccccc4)n3)C2=O)cc1 (centres undefined),i,11µM*,27%,-83%,4%,i
O=C(NCc1nc2ccccc2[nH]1)c1cccs1,i,26%,3%,?,-17%,i
SMILES,KB-3-1 cytotox,RORgamma inh,MCF10A rerep,Gal4-VP16 FLuc,SW480 rerep,KB-V1 cytotox
O=C(O)c1ccc(N/N=C/c2ccc(-c3ccccc3)cc2)cc1,?,0%,1.3µM*,-7%,21µM*,i
O=C(CNC(=O)c1nc[nH]c1C(=O)N1CCc2ccccc2C1)OCc1ccccc1,?,14µM*,19%,?,-5%,i
C[C@@H](CO)NC(=O)c1ccc2c3n(nc2c1)-c1ccccc1CO3,i,6.3µM*,6%,?,-21%,i
COc1ccc(CCNC(=O)c2ccc(Nc3nc4ccccc4n4nnnc34)cc2)cc1OC,i,.,.,.,.,i
COc1ccc(-c2c(S(=O)(=O)c3ccccc3)cnn2-c2ccccc2)cc1,?,-7%,-184%[0.0737 µM],-13%,2%,23µM*
CCn1c(C(=O)N2CCC(C(=O)N3CCN(c4cc(C)ccc4C)CC3)CC2)cc2sccc21,i,.,.,.,.,i
Cn1c2ccccc2c2cc(/C=N/NC(=O)c3cc(O)cc(O)c3)ccc21,i,-29%,?,-13%,2%,?
OCCNC(=S)Nc1ccc(Cl)c(Cl)c1,i,5%,-34%,11%,-30%,i
CCc1nc(SCc2ccc(OCC(C)C)cc2)n[nH]1,i,?,0%,16µM*,13%,i
CN(C)C(=S)N=c1ssc(=S)n1Cc1cccnc1,?,.,12µM*,.,18µM*,?
Cc1cccn2c(=O)c3cc(C(=O)NCc4ccccc4)c(=N)n(CCCN4CCOCC4)c3nc12,?,.,14%,.,5.2µM*,i
COc1cc2c(c(OC)c1OC)-c1ccc(SC)c(=O)cc1C(NC(=O)c1ccccc1)CC2 (centres undefined),0.0092µM*,.,?,.,0.015µM*,0.73µM*
COc1nc(-c2ccccc2)nc(-c2ccccc2)c1C,i,.,23µM*,.,6%,i
COc1ccc(OC)c(C2=Nn3c(nnc3-c3ccccc3C)SC2)c1,.,-4%,.,-7%,.,.
CCCN1CNC(=S)N(c2cccc(C)c2)C1,i,11µM*,10%,-24%,7%,i
C=C(C)COc1ccc(-c2[nH]ncc2-c2ccccc2)c(O)c1,i,?,?,?,3%,?
COc1ccc2c(c1)[C@H]1[C@H](CO2)[C@H](c2ccccc2)[C@]2(C)C(=O)Nc3ccc(C)cc3C(=O)N12,?,.,21µM*,.,?,i
